# Screens (PubChem)
# An excerpt weighted towards active compounds, which were near 2.4% of everything screened.
# D2 ag-1 – D2 dopamine receptor (human) agonism; P14416; HEK293 T-REx D2 cells, calcium flux agonist mode; 0.53% of 340,000 active; activation, % at 2 µM;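 active = activation over 3 SD above normal in the single-dose calcium agonist read, cut at about 30% in these data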; note: 0% is about no effect
# Target sequence (P14416 whole entry, looked up): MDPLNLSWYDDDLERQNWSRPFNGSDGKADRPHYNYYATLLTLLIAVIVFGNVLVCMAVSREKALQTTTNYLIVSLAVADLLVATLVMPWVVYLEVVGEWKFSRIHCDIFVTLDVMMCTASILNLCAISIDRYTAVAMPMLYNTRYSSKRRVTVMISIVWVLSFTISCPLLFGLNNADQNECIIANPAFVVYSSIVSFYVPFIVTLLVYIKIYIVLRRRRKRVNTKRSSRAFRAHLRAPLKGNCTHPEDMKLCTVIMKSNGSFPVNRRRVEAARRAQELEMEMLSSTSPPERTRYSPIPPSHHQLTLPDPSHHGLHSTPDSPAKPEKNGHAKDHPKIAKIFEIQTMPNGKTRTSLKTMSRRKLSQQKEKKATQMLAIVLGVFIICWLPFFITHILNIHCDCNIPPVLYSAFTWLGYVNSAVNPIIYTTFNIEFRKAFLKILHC
#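 Tetracycline-induced HEK293 Trex cells with D2 receptor force-coupled to calcium signaling, plated overnight at 30 C and loaded with no-wash calcium dye. Calcium flux read kinetically for 180 s after compound addition; responses flag agonists.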
# D2 ag-2 – human D2 receptor agonism in beta-arrestin assay | P14416 | DiscoveRx PathHunter D2 beta-arrestin, luminescence, 90 min; 100% = 57 uM dopamine signal | activation, % (no concentration beside the values) | 0.084% of 360,000 active; in the data active = activation above about 40%
#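 Agonist mode: compounds alone added to overnight-plated D2 PathHunter cells for 90 min at 37 C, with 57 uM final dopamine (EC100) defining full response. Beta-arrestin recruitment detected by chemiluminescent reagent, read after 1 h at ambient temperature.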
# D2 antag – antagonists of human D2 dopamine receptor; AID 485344; inhibition, % at 10 µM; 2% of 340,000 active; HEK293 TREx D2 cells, calcium flux, dopamine EC80; P14416; in the data active = inhibition above about 30%; inactive = below that, where a call was filed; note: 0% is about no effect
#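 Calcium flux kinetic readout in an inducible HEK293 TREx D2 line plated overnight at 30 C. After 180 s compound exposure, an EC80 dopamine challenge follows with another 180 s kinetic read to detect antagonism.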
# D2 PAM-1 – potentiates the human D2 dopamine receptor allosterically | P14416 | potentiation, % (concentration not given with the values) | AID 624464 | 0.23% of 360,000 active | DiscoveRx D2 beta-arrestin cells, luminescence, 90 min; 100% = 57 uM dopamine signal; in the data active = potentiation above about 50%
#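 PathHunter D2 cells, attached overnight at 37 deg C, received compound in DMSO plus dopamine at EC20 (50 nM final) for 90 min at 37 deg C. Beta-arrestin recruitment was read as luminescence after 1 h with detection reagent at ambient temperature.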
# D2 PAM-2 – positive allosteric modulators of human D2 dopamine receptor. HEK293 T-REx D2, calcium flux, EC20 dopamine potentiation. potentiation, % at 10 µM. AID 485347. 0.34% of 340,000 active;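 active = potentiation over 3 SD above the plate norm, cut at about 30% in these data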; note: 0% is about no effect
#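 Using a no-wash calcium dye in inducible, force-coupled HEK293 Trex cells expressing D2, we tracked fluorescence each second for 180 s after compound, then for 180 s after EC20 dopamine to detect augmented signalling.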
# The depositor's hits bear a star; ? = inconclusive; / = no result given.
SMILES,D2 ag-1,D2 ag-2,D2 antag,D2 PAM-1,D2 PAM-2
Oc1ccc(-c2ccccc2)cc1CN1CCCCCC1,-1,-2,69*,-24,-21
COc1cc(Cl)c(C)cc1NC(=O)COC(=O)C1=COCCO1,-1,-5,32*,-6,-9
COCC(=O)OC1CCn2c1nc1c2C(=O)C(C)=C(NC(C)=O)C1=O (configuration not stated),/,?,/,87*,/
Cc1ccc(C(=O)COC(=O)CCC(=O)Nc2ccc(Oc3ccccc3)cc2)cc1,0,/,/,/,-2
CC(=O)Nc1cccc(NC(=O)C2CC(=O)N(C3CCCCC3)C2)c1 (configuration not stated),-1,0,3,4,-2
CC(C)c1[nH]nc2c1C1(CCN(Cc3ccccc3)CC1)C(C#N)=C(N)O2,5,11,40*,2,-20
Cc1ccc(CNCCCSc2nc(C)cc(C)n2)cc1,0,-4,63*,-3,-14
O=C(Nc1ccc2c(c1)CCCN2C(=O)c1ccco1)c1cc([N+](=O)[O-])ccc1Cl,0,7,1,56*,-1
CCOc1ccc(NC(=O)CC2C(=O)N(c3cccc(C)c3)C(=O)N2Cc2cccnc2)cc1 (configuration not stated),-1,/,/,/,-10
CC(C)N(C(=O)CN1C(=O)C(=O)c2ccccc21)c1ccccc1,2,-3,36*,-2,0
Cc1ccc(NC(=O)Cn2c3ccc(F)cc3c3nc4n(c(=O)c32)CCS4)cc1F,2,-7,-3,-3,35*
COC(=O)c1ccccc1NC(=O)Cn1c(=O)n(-c2cccc(OC)c2)c(=O)c2c(C)c(C(=O)N(C)C)sc21,-6,/,/,/,3
CC(C)(C)c1ccc(NC(=O)c2ccccc2)c([N+](=O)[O-])c1,3,-3,15,-6,33*
Cc1ccccc1-c1nc(CS(=O)(=O)CC(=O)NCCCc2ccccc2)c(C)o1,1,/,/,/,-10
COc1ccccc1NS(=O)(=O)c1ccc(NN=C2CCCC2)c([N+](=O)[O-])c1,-1,0,34*,15,3
CC(C)NC(=O)c1ccc(NC(=O)CC2SC(N3CCCC3)=NC2=O)cc1 (configuration not stated),1,4,-5,0,-3
COc1ccc(OCC(O)CN2C(=O)NC(C)(C)C2=O)cc1 (configuration not stated),0,-1,31*,-3,-8
Clc1ccc(OCCOCCN2CCc3ccccc3C2)c(Cl)c1,0,0,64*,-14,-28
CCCCN(C)Cc1c(O)ccc2c(-c3ccccc3)cc(=O)oc12,0,-1,64*,-43,/
CCC(C)(C)NC(=O)C1CCN(S(=O)(=O)c2c(C)noc2/C=C/c2ccc(C)cc2)CC1,1,/,/,/,4
COc1ccc(OCc2nnc(SCC(=O)Nc3ccc(C)cc3)o2)cc1,0,-1,-11,2,7
Cc1cc(C)cc(-n2nnc(-c3nc(-c4ccccc4F)no3)c2C)c1,0,/,/,/,-5
Cc1ccc(C(=O)C2CCN(CC(=O)N3CCN(c4ccc(F)cc4)CC3)CC2)cc1,0,1,51*,-13,-14
COc1ccc(C(=O)Oc2cc(N)n(S(=O)(=O)c3ccc(C)cc3)n2)cc1,1,-10,38*,-12,7
Cc1ccc(S(=O)(=O)N2CCCCC2)cc1NC(=O)COC(=O)C1=COCCO1,1,-1,12,-5,38*
SMILES,D2 ag-1,D2 ag-2,D2 antag,D2 PAM-1,D2 PAM-2
COc1ccc(NC(=S)N(CCCN2CCOCC2)C(C)c2cc3cccc(OC)c3o2)cc1 (configuration not stated),0,-1,35*,-15,-18
COc1ccccc1N1CCN(Cc2c[nH]c3ccccc23)CC1,0,-1,48*,-20,-17
O=C(Nc1ccc(F)cc1)c1ccc(Cn2nc(N3CCN(c4ccccc4)CC3)ccc2=O)o1,0,/,/,/,-1
O=C(COC(=O)C1=COCCO1)Nc1cc(S(=O)(=O)N2CCCCC2)ccc1Cl,2,0,7,-4,13
CCCCCCCCCCCNC(=O)c1ccoc1C,/,-3,8,-1,8
CCOc1ccc(NC(=O)CN2CCSc3ccc(S(=O)(=O)N4CCCC4)cc32)cc1,0,/,/,/,-7
O=C1COc2ccc(C(=O)COC(=O)c3ccccc3[N+](=O)[O-])cc2N1,/,2,/,-12,0
CC(Sc1nnc(-c2ccccc2F)n1C1CC1)C(=O)NC(N)=O (configuration not stated),0,-3,45*,-12,-3
O=C1/C(=C/c2ccc(N3CCCC3)cc2)NC(=S)N1C1CC1,48*,-1,-20,-16,-12
CCCS(=O)(=O)NC(=O)C1(C)CCCN(C(=O)COc2ccc(Cl)cc2Cl)C1 (configuration not stated),/,-7,/,-22,/
COc1ccc(N2C(=O)C(CC(=O)Nc3ccccc3)N(CCC3=CCCCC3)C2=O)cc1 (configuration not stated),0,/,/,/,-24
Cc1ccc(-n2cnc3cc(C(=O)NC4CCCCCC4)ccc32)c(C)c1,0,/,/,/,-19
Cc1cc[n+](-c2[nH]c(=O)sc2/C=N/NC([S-])=Nc2ccccc2)cc1,0,-2,-12,-14,0
CCn1c(CNC(=O)C23CC4CC(CC(C4)C2)C3)nnc1SCC(=O)Nc1nnc(C)s1,0,-1,0,1,43*
CCOC(=O)c1cc2occc2n1Cc1ccc(F)cc1,0,-4,34*,-5,-14
CCOC(=O)Cc1csc(NC(=O)c2cccc(OC)c2)n1,0,-3,7,8,3
CC1CCCC(C)N1C(=O)CN1C(=O)C(C)(C)Oc2ccc(C(=O)NC3CCCC3)cc21 (configuration not stated),-1,-2,33*,-5,-7
CCN(C(=O)c1cc2c(s1)-c1ccccc1OC2)c1cccc(C(F)(F)F)c1,0,/,/,/,9
CCCCCCCC(=O)N/N=C(\C)c1ccc(O)cc1O,-2,1,72*,-26,-21
O=C(Nc1cccc(Cl)c1)c1cc(S(=O)(=O)N2CCOCC2)cs1,0,1,35*,-20,-14
O=C(Nc1ccccc1N1CCOCC1)c1ccccc1NS(=O)(=O)c1ccc(F)c(F)c1,2,0,-3,-14,6
Cc1nc2ccc(S(=O)(=O)N(CC(=O)Nc3cccc(C)c3C)Cc3ccccc3)cc2s1,1,/,/,/,8
CC1CCCC(C)N1C(=O)Cn1cc(/C=C2/C(=O)Nc3ccccc32)c2ccccc21 (configuration not stated),1,-8,32*,-8,-1
CCCC[n+]1ccn(-c2nc3ccccc3nc2[N-]S(=O)(=O)c2ccc(C)cc2)c1,-1,2,15,-10,-5
CC(=O)N1N=C(c2cccnc2)OC1c1ccc(C(C)C)cc1 (configuration not stated),0,2,55*,7,27
